According to ChEMBL document CHEMBL4513216, “Probing the Open Global Health Chemical Diversity Library for Multistage-Active Starting Points for Next-Generation Antimalarials” (ACS Infect Dis, 2020):
Hit rate of the full screen: of about 69,000 compounds, about 8,600 (12%) showed an effect of 50% or more. The sample as a whole holds a higher share of strong results than the screen did.

system: Plasmodium berghei; test: Screen against P. berghei liver stage (PbLuc), transformed with Luciferase, at 10uM; type: functional, HepG2; conditions: tested at 10 uM

Row | SMILES | INHIBITION [%]
1 | CN(C)C(=O)N1CCC2(CC1)C(c1cnn(C)c1)CC(=O)N2C (configuration not stated) | 39.2
2 | O=S(=O)(Cc1ccccc1)NCCc1nnc2n1CCC2 | 31.9
3 | O=C(O)CN1CCCC2(CCN2Cc2cccc(F)c2)C1 (configuration not stated) | 44.8
4 | CN(C)c1nc2c(c(N3CCC(O)CC3)n1)CN(CC1CCNC1)CC2 (configuration not stated) | 18.5
5 | O=C(O)c1ccnc(-c2ccnc(NCCc3ccc(F)cc3)n2)c1 | 8.74
6 | CC(C)S(=O)(=O)N1CCN(C(=O)c2cnn(C)c2Cl)CC1 | 19.845
7 | O=C(c1ccnnc1)N1CC[C@@H](O)[C@@H]1Cc1ccccc1 | -3.58
8 | c1nc(NCc2cc3n(n2)CCN(C2CCCCC2)C3)c2nc[nH]c2n1 | 78.5
9 | CCOCCC(=O)N1CCCN(c2ccccc2C)CC1 | 15.2
10 | O=C(c1ccnc(-n2cnnc2)c1)N1CCCC2(CCNC2)C1 (configuration not stated) | 56.5
11 | Cc1cc(NCCc2nnc(N)s2)nc(-c2cccnc2)n1 | 16.7
12 | c1ccc2sc(CN3CCOC(Cn4cccn4)C3)nc2c1 (configuration not stated) | 72.4
13 | c1cncc(OC2CCN(CCn3cc4ccccc4n3)CC2)c1 | 50.8
14 | CN(Cc1noc(C2CC2)n1)C1CCN(Cc2ccncc2)C1 (configuration not stated) | 45.8
15 | CCNC(=O)[C@@H]1C[C@@H](NC(=O)c2ccc(C#N)cc2)CN1CCCSC | -14.3
16 | O=c1c2ccccc2nc2n1C(CSc1cccc(C(F)(F)F)c1)CN2 (configuration not stated) | 37.8
17 | Cc1nc(-c2ccccc2)n(CC(=O)NC2CCCC2)n1 | 7.27
18 | Cc1nnc(CN(C)CCc2nc(-c3cccc(Cl)c3)no2)n1C | 34.5
19 | O=S(=O)(c1cccnc1)N1CCN(Cc2nc(-c3cccs3)cs2)CC1 | 57.1
20 | Nc1ncccc1CN1CCOCC1CC(=O)NCc1ccccn1 (configuration not stated) | 47.6
21 | CCC(CC)c1cc(CNC(=O)N2CCCC(c3ncc[nH]3)C2)on1 (configuration not stated) | -1.79
22 | COc1ccc(CNc2n[nH]c(C)n2)cc1 | 4.03
23 | CC(C)Cn1ncc(C(=O)NS(=O)(=O)c2ccccc2)c1C1CC1 | 79.7

Row | SMILES | INHIBITION [%]
24 | CC(=O)NCCC(=O)NCC1(c2c(F)cccc2F)CCCC1 | 24.2
25 | CN(CCn1nc2ccccn2c1=O)CC(=O)N(C)C1CCCCC1 | -111
26 | Cc1cc(C(=O)NCc2ccnc(N3CCOCC3)c2)c(C)s1 | 4.65
27 | COCc1cncc2c1CCN(C(=O)c1ccc(C)o1)C2 | 7.11
28 | CCc1cccc(NC(=O)CCC(=O)N(C)Cc2nc(C)c[nH]2)c1 | 12.8
29 | CC(=O)N1C[C@H]2CCCN(Cc3ccc(C)o3)[C@H]2C1 | -3.58
30 | COc1ncnc2c1CCN(Cc1cccs1)CC2 | -0.804
31 | CC(C)=CCCC(C)CN1CCC(n2cc(CO)nn2)CC1 (configuration not stated) | -109
32 | CCNC(=O)N(C)C1CCCc2nc(C)sc21 (configuration not stated) | 64.9
33 | CCc1nc2c(NCC3COc4ccccc4C3)ncnc2o1 (configuration not stated) | 91.5
34 | CC(C)NC(=O)N1CCC2(CC1)Cc1ccccc1CNC2=O | 29.5
35 | NC(=O)c1ccccc1Oc1cccc(C2CCCNC2)n1 (configuration not stated) | -13.2
36 | CC(C)(NC(=O)c1ccc(-c2ccc(F)cc2)s1)C(N)=O | 4.12
37 | CC(C)c1noc(CN2CCCC2c2noc(C(C)C)n2)n1 (configuration not stated) | 29.2
38 | COc1ccc(OCCN2CCCN(Cc3noc(C)n3)CC2)cc1 | 4.52
39 | NC(=O)c1ccc(N2CCN(CCCc3cn[nH]c3)CC2)cc1 | -62.8
40 | CNC(=O)[C@H]1C[C@@H]2CN(S(=O)(=O)c3ccc(C)cc3)C[C@@H]2N1C | -10.3
41 | CCc1cnc(N)nc1N[C@@H](C)c1ncccc1C | 3.96
42 | O=C(NCc1cccs1)C1CCCN(c2cc(-n3cncn3)ncn2)C1 (configuration not stated) | 13.9
43 | CCn1cnnc1CNC(=O)N1CCCC1 | -3.2
44 | CCCNC(=O)CN1CCC(NCc2csc(C(C)C)n2)CC1 | -16.8
45 | Cc1cc(CN2CCOC(CN(C)c3cccnn3)C2)no1 (configuration not stated) | 26.9
46 | Fc1ccc(CC2CCN(Cc3nccs3)CC2)cc1 | 38.7

Row | SMILES | INHIBITION [%]
47 | O=C(Nc1ccc(CCN2CCC(O)CC2)cc1)C1CCCOC1 (configuration not stated) | 20.06
48 | O=C(NCc1cccnc1)C1=NN(c2ccccc2)C(=O)CN1 | -19.2
49 | Cc1ccccc1OC(C(=O)N1CCC2(CC1)CN(C)C(=O)O2)C(C)C (configuration not stated) | 41.5
50 | c1ccc(N2CCC(c3ccncc3)CC2)cc1 | 65.2
51 | CCOc1ncccc1NC(=O)N1CCN(c2ccc(O)cc2)CC1 | -5.845
52 | CC(C)n1cnnc1C1CCCN(S(=O)(=O)c2c[nH]cn2)C1 (configuration not stated) | 36.3
53 | COc1ccc(C(=O)N2CCCC(n3nc(C)nc3C)C2)c(OC)c1 (configuration not stated) | 52.3
54 | CCC(CNC(=O)c1ccc(F)cc1F)N1CCc2ccccc2C1 (configuration not stated) | 64.3
55 | CCS(=O)(=O)N1CCC2(CC1)CN(c1ccsc1)C(=O)CO2 | 54.4
56 | CCOc1ccc(-n2nnc(C(=O)O)c2-c2ccccn2)cc1 | -31.6
57 | Cc1ccc(F)c2c1N(C(=O)Cc1c(C)nn(C)c1C)CCC2 | -19.1
58 | Cc1ccc(N2CCCC(NCc3c(C)noc3C)C2)nn1 (configuration not stated) | -89
59 | Cn1cc(CN2CCn3cc(CNC(=O)c4cccn4C)nc3C2)cn1 | 62.6
60 | CN(Cc1ccco1)C(=O)NC1CCCN(c2ncccn2)C1 (configuration not stated) | 4.865
61 | COCc1cnc2n1CCN(C(=O)c1cnc3ccccc3c1)C2C (configuration not stated) | 11.3
62 | CS(=O)(=O)NCc1ncn2c1CN(CCN1CCCC1)CCC2 | 31.1
63 | Cn1cccc1C(=O)NCc1cn2c(n1)CN(Cc1ccccn1)CC2 | -37.6
64 | O=C(O)CCn1nc(C(F)(F)F)c(Cl)c1C1CC1 | 31.7
65 | O=C(NC1(c2cccc(F)c2)CCOCC1)c1ccoc1 | 18.5
66 | Cc1cnc(C(=O)NCc2cccnc2OC(C)C)cn1 | 33.7
67 | CCOc1cc(CNCCCn2ccnc2)cc(Cl)c1OCC | 58.1
